Inconclusive results are not listed. Active and inactive are the calls of the source. Calls come from the whole dose curve; as a rule, active = well fitted curve in the direction sought with a large enough effect; inconclusive = small, poorly fitted or top-dose-only effect, or another doubt; inactive = no such curve, though single readings can be large; an effect the other way counts as inactive or inconclusive.
Tests used:
[1] = biological target: Glutathione peroxidase 1 (Homo sapiens) (UniProt P07203); test: Primary qHTS Assay for Inhibitors of Recombinant Selenoprotein Glutathione Peroxidase 1 (GPX1) (AID 1845191); note: nearly all actives have a fitted effect of over 65% in size
Glutathione peroxidase 1 (Homo sapiens), sequence (P07203 whole entry, looked up): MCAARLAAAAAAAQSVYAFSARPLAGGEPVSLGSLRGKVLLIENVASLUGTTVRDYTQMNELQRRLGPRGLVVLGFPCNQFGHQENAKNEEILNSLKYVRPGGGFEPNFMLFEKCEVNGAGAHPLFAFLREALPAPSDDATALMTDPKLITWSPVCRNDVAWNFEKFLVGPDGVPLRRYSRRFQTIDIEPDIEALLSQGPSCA
Procedure, shortened: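 NADPH consumption tracked by fluorescence at 340/450 nm between t=0 and t=15 min, room temperature. Final mix: 10 nM GPX1, 100 nM glutathione reductase, 1 mM GSH, 0.5 mM NADPH, 0.5 mM cumene hydroperoxide, 0.01% BSA; 30 min compound–enzyme preincubation.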

[2] = biological target: Phospholipid hydroperoxide glutathione peroxidase GPX4 (Homo sapiens) (UniProt P36969); test: Primary qHTS Assay for Inhibitors of Recombinant Selenoprotein Glutathione Peroxidase 4 (GPX4) (AID 1845192); note: nearly all actives have a fitted effect of over 65% in size
Phospholipid hydroperoxide glutathione peroxidase GPX4 (Homo sapiens), sequence (P36969 whole entry, looked up): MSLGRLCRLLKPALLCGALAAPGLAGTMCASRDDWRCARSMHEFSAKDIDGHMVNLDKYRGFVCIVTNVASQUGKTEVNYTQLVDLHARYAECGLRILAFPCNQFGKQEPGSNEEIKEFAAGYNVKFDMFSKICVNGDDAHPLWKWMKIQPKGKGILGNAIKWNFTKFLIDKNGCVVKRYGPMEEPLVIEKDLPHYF
Procedure, shortened: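 NADPH consumption followed by fluorescence at 340/450 nm, t=0 and after 15 min at room temperature. Reaction started with cumene hydroperoxide (0.5 mM final) after 30 min compound–GPX4 preincubation; final 200 nM GPX4, 100 nM GR, 1 mM GSH, 0.5 mM NADPH.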

[3] = biological target: Luciferin 4-monooxygenase (Photinus pyralis) (UniProt P08659); test: Primary firefly luciferase (FLuc) qHTS assay for identification of artifact compounds. (AID 1845220); note: nearly all actives have a fitted effect of over 60% in size
Procedure, shortened: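 FLuc 10 nM; luciferin 10 uM; ATP 10 uM; Tris-acetate pH 7.6, Mg-acetate 10 mM; 15 min RT preincubation; 5 min reaction; luminescence.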

[4] = Primary fluorescence-based thiol-reactive (MSTI) qHTS assay for identification of artifact compounds. (AID 1845221);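 note: series mostly up to about 54 µM; thiol-reactive compounds lower the probe fluorescence signal; nearly all actives have a fitted effect of over 65% in size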
Procedure, shortened: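 In PBS pH 7.4 with 2% DMSO, each compound met 4 uM MSTI for one hour at ambient temperature, shielded from light, before fluorescence detection.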

[5] = system: Nanoluciferase (engineered Oplophorus gracilirostris luciferase); test: Primary Nanoluciferase (NLuc) qHTS assay for identification of artifact compounds. (AID 1845222);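 note: NLuc secreted into diluted conditioned medium of S16 cells; series mostly up to about 54 µM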
Procedure, shortened: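 NLuc from S16 cell medium (1:55) plus test compounds, 15 min, room temperature. Luminescence after Nano-Glo (1:100) addition, 5 min.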

Measured: Potency

CCOC(=O)C1(CCOc2ccccc2)CCN(Cc2ccc(O)c(Cl)c2)CC1
inactive: all assays above

CC(C)/C=C1\NC(=O)C(C(C)C)n2c1nc1ccccc1c2=O (stereo not given)
inactive: all assays above

COc1ccc(Cl)c(Nc2ncnc3cc(OCC4CCN(C)CC4)c(OC)cc23)c1
inactive: all assays above

CC(=O)N1CCN(CCOc2ccc(C3CCN(C4=Nn5c(nnc5C(F)(F)F)CC4)CC3)cc2)CC1
inactive: all assays above

CC(C)C[C@@H]1NC(=O)[C@@H](Cc2ccccc2)NC(=O)C(CCCCCC(=O)C2CO2)NC(=O)[C@@H]2CCCCN2C1=O (stereo not given in full)
inactive: all assays above

CN(C)CCn1cc(-c2ccc(F)cc2)c(-n2cccc2)n1
inactive: all assays above

CCc1cc2c(cc1CC)CC(NCC(O)c1ccc(O)c3[nH]c(=O)ccc13)C2 (stereo not given)
inactive: all assays above

CC(O)(C(=O)C1CC1(CO)COC1OC(CO)C(O)C(O)C1O)C1C(O)CC2C3CC=C4CC(O)CC(O)C4(C)C3C(O)CC21C (stereo not given)
inactive: all assays above

CC#CC(=O)Nc1ccc2ncnc(Nc3cccc(Br)c3)c2c1
inactive: all assays above

COC(=O)C[C@H]1C(C)(C)[C@H](OC(=O)c2ccccc2)C2CC3=C4CC(=O)O[C@@H](c5ccoc5)[C@]4(C)CCC3[C@@]1(C)C2=O (stereo not given in full)
inactive: all assays above

Fc1ccc(CN2CCC(Nc3ccc(C(F)(F)F)nn3)CC2)cc1F
inactive: all assays above
